The supplement of paper PMC11732987, “Enantioselective OTUD7B fragment discovery through chemoproteomics screening and high-throughput optimisation” (Communications Chemistry, 2025)

Legend:
Assay in all cases: log2 ratio of Biotin-Ahx-Ub-VS probe labelling (fragment/DMSO); higher = less target engagement (more negative = stronger competition), active = hit call of the paper (q ≤ 0.05, log2 ratio ≤ -1)
Settings in all cases: compound concentration: 200 uM; treatment time: 3 h
USP42 = target: T1, USP42 (UniProt Q9H9J4)
T1 sequence (whole entry): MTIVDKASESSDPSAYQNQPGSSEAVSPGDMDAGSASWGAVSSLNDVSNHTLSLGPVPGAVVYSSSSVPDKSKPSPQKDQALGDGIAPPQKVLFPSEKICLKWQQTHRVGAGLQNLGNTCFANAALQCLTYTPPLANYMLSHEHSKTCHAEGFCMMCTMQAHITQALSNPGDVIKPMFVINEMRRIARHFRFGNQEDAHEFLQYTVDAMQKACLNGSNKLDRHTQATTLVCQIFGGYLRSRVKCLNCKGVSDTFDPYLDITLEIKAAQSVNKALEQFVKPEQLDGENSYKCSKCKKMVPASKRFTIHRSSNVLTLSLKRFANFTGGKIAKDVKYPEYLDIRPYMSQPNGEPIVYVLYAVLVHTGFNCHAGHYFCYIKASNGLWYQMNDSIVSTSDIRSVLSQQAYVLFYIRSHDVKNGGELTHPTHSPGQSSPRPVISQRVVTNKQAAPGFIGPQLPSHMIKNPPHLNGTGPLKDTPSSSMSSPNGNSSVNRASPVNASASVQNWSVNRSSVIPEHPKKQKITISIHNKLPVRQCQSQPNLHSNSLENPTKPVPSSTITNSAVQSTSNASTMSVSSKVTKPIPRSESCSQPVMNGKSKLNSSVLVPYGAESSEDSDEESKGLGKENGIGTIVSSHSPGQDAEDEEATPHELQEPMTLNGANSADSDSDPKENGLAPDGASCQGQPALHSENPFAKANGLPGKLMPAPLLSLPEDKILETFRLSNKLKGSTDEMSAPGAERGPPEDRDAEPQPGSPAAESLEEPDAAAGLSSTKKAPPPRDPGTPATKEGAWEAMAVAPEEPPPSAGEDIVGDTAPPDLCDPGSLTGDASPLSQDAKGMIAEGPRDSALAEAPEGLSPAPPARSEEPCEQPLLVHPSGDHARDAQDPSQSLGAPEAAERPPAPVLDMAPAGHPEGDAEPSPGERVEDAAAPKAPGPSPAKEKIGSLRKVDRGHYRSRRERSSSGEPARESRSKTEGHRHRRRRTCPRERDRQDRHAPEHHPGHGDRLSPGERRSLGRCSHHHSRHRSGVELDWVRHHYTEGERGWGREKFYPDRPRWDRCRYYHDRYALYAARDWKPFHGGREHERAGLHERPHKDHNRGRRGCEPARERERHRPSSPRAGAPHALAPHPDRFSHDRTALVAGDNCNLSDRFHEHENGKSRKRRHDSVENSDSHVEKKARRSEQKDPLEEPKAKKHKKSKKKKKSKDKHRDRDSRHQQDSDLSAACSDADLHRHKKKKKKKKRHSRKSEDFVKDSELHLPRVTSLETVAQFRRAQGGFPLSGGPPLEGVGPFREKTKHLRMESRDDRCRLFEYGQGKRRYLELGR
How it was run: (§1)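 Values give the average log2 ratio of fragment to vehicle, assessed by unpaired t-test on global-median-normalised Spectronaut label-free quantities. Proteins needed ≥2 unique peptides. HEK293T lysate (495 µg per sample) was treated in triplicate with fragment at 200 µM or vehicle for 3 h and then with Biotin-Ahx-Ub-VS at 0.5 µM final for 1 h. Labelled DUBs were NeutrAvidin-enriched, digested and run by diaPASEF LC-MS/MS.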

USP46 = USP46 (UniProt P62068)
Chain of USP46 (P62068 whole entry): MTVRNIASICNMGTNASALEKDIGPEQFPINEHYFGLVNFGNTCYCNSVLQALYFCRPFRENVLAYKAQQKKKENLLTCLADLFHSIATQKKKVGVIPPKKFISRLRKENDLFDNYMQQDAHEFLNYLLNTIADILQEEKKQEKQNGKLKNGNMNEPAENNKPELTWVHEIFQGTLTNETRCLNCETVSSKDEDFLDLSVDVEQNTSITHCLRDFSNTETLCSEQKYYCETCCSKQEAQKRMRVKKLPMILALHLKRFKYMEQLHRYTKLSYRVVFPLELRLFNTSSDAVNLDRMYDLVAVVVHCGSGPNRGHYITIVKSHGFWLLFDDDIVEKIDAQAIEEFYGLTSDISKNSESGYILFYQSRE
How it was run: as §1

USP47 = target: T2, USP47 (UniProt Q96K76)
T2 sequence (whole entry): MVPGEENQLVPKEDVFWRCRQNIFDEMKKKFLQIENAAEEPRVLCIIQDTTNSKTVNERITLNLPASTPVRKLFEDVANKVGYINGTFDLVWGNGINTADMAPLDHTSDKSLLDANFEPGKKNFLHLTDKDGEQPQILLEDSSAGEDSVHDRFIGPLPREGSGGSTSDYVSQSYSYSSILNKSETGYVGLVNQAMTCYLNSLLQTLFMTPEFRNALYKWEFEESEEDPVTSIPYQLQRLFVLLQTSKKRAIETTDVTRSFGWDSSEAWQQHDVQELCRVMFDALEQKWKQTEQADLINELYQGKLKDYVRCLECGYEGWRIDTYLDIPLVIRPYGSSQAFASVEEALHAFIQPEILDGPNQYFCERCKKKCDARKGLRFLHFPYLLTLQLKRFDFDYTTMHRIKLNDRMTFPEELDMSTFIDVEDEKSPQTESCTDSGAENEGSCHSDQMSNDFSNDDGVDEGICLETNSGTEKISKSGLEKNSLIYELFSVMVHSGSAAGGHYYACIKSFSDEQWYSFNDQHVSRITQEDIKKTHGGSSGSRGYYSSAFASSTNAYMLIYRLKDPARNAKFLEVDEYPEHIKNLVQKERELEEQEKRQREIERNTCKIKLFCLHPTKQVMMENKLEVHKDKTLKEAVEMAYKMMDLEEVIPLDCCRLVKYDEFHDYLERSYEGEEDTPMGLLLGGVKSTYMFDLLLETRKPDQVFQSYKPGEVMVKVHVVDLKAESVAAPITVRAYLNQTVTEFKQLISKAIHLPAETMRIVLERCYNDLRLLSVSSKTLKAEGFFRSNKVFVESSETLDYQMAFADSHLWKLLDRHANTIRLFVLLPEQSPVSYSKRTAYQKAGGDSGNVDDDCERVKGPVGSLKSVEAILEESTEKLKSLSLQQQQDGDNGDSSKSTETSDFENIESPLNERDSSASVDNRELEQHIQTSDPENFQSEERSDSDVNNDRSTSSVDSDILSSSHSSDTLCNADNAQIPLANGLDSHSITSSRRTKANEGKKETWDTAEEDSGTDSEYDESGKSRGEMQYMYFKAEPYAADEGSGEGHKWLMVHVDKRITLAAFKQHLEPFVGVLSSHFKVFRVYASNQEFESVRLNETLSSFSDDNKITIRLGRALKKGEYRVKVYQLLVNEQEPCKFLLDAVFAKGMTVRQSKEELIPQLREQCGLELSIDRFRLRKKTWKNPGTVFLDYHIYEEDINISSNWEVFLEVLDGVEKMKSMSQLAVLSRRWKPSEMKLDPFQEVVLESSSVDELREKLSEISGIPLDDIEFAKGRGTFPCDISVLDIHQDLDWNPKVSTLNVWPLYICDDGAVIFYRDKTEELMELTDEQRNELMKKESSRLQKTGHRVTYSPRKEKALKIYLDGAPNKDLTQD
How it was run: as §1

USP48 = target: T3, USP48 (UniProt Q86UV5)
T3 sequence (whole entry): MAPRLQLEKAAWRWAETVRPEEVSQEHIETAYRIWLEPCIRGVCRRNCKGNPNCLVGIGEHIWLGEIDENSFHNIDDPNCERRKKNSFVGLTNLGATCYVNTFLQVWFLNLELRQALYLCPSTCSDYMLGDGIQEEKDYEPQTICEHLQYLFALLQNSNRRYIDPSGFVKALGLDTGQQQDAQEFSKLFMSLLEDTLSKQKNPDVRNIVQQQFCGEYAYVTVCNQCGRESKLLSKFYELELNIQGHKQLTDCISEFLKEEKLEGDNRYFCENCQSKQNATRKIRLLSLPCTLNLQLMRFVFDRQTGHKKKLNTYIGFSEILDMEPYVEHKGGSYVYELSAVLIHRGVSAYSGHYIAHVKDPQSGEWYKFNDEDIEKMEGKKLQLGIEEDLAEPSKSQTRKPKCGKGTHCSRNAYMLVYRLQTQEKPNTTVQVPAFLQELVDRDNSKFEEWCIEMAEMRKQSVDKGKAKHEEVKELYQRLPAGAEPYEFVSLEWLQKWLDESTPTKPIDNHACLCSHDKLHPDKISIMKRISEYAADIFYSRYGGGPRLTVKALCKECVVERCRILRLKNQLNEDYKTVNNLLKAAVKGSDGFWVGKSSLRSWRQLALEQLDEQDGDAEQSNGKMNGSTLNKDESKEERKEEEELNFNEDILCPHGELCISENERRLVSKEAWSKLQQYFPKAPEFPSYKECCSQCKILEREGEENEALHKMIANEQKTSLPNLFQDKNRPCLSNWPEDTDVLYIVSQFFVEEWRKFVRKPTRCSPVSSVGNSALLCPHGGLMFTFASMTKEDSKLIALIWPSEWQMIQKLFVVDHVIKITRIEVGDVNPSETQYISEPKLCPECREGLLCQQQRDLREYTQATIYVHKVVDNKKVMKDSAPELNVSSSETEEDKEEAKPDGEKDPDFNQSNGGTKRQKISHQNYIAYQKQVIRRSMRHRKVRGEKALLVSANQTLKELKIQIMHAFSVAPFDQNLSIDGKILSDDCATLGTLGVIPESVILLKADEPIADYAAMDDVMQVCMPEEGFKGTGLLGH
How it was run: as §1

USP5 = target: T4, USP5 (UniProt P45974)
T4 sequence (whole entry): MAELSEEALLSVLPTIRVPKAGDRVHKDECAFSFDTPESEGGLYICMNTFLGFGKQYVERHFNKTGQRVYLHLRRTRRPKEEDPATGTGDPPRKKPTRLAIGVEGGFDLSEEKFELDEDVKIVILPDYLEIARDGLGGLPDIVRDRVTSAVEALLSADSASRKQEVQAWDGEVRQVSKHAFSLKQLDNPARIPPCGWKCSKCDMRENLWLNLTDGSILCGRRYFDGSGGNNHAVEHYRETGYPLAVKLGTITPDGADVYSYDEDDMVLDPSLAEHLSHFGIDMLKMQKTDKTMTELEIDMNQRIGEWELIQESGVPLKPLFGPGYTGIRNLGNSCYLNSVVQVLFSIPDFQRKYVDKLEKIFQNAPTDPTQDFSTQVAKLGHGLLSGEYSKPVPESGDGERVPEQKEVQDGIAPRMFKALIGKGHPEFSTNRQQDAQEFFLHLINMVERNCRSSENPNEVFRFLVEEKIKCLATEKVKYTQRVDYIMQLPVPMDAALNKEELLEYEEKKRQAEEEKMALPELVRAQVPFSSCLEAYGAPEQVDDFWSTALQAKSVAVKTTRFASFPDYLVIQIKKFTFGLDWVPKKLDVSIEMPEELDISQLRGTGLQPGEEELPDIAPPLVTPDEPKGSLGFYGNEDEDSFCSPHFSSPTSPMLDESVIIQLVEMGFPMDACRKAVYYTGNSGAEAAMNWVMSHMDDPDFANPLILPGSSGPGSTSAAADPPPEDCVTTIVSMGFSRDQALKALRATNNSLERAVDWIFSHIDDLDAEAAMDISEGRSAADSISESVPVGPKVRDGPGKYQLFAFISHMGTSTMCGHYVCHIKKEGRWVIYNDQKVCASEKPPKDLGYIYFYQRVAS
How it was run: as §1

USP54 = USP54 (UniProt Q70EL1)
Chain of USP54 (Q70EL1 whole entry): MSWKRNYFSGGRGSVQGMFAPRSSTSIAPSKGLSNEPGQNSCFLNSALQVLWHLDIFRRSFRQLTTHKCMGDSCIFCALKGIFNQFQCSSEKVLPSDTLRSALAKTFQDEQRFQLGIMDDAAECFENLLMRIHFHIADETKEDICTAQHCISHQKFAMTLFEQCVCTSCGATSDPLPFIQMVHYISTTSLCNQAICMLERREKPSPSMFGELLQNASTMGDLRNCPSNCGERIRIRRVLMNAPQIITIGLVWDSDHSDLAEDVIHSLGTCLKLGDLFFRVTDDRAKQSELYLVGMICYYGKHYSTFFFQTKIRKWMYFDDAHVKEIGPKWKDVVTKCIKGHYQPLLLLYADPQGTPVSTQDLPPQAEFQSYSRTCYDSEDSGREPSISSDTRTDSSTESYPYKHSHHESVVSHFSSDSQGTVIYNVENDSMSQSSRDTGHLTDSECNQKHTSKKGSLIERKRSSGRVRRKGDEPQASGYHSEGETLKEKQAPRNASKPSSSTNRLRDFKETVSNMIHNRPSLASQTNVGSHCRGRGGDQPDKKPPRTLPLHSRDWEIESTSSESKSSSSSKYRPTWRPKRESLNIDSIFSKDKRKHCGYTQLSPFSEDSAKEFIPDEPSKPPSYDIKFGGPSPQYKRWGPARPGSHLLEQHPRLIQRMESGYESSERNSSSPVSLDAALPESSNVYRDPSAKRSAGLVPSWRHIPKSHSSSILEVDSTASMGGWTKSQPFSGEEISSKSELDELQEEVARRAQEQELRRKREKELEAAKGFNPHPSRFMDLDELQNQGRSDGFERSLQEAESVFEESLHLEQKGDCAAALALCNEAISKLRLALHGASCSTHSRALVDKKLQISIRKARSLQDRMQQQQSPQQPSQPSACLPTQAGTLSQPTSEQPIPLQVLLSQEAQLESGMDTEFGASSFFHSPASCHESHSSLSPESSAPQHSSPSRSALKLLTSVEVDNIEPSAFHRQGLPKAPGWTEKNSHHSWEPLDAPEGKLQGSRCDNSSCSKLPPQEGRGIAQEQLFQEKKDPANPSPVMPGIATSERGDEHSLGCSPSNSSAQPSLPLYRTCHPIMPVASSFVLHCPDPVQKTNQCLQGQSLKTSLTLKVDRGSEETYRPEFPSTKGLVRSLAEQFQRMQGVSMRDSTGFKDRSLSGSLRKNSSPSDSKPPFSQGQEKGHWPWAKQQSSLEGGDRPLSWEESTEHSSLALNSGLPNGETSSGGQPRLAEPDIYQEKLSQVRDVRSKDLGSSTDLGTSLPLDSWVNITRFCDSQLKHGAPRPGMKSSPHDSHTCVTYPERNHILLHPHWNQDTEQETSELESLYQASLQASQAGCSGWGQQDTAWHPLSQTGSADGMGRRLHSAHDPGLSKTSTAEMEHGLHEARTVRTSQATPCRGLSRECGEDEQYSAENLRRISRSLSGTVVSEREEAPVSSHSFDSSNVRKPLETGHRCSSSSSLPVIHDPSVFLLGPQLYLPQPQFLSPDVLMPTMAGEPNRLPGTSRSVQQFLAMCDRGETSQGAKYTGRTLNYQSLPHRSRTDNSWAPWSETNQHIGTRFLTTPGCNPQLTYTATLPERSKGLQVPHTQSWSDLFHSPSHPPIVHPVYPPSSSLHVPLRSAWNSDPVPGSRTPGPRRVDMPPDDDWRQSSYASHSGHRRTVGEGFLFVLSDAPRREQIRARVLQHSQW
How it was run: as §1

USP7 = USP7 (UniProt Q93009)
How it was run: as §1

USP8 = target: T5, USP8 (UniProt P40818)
T5 sequence (whole entry): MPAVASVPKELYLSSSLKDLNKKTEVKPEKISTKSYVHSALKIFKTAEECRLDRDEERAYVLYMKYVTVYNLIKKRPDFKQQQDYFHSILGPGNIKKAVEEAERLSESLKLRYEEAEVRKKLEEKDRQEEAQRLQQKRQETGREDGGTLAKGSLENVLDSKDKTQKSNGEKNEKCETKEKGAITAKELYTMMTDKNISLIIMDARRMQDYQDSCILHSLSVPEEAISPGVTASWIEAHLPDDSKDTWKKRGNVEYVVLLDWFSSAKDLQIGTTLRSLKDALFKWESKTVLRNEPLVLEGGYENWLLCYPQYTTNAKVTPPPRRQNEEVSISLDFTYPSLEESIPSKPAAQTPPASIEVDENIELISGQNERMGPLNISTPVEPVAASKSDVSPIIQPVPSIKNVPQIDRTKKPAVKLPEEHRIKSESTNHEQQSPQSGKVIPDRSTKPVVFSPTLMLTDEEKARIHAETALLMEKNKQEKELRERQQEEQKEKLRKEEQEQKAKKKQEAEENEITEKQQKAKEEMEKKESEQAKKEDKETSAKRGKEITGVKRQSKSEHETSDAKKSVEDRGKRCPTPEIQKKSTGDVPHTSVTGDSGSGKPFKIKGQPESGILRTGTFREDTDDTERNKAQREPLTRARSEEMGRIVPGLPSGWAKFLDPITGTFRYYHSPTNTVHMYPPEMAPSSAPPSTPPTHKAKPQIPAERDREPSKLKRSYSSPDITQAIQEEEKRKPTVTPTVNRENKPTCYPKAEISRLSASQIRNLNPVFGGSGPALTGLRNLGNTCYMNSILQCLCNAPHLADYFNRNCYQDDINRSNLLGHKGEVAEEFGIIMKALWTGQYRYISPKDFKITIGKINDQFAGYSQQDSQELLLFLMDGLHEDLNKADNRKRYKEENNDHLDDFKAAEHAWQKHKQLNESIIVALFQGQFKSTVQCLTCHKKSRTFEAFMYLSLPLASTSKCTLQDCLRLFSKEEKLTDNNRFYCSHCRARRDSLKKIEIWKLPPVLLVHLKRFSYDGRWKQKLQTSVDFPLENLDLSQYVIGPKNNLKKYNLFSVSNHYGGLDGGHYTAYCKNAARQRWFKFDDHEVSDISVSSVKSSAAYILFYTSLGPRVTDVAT
How it was run: as §1

USP9X = USP9X (UniProt Q93008)
Chain of USP9X (Q93008 whole entry): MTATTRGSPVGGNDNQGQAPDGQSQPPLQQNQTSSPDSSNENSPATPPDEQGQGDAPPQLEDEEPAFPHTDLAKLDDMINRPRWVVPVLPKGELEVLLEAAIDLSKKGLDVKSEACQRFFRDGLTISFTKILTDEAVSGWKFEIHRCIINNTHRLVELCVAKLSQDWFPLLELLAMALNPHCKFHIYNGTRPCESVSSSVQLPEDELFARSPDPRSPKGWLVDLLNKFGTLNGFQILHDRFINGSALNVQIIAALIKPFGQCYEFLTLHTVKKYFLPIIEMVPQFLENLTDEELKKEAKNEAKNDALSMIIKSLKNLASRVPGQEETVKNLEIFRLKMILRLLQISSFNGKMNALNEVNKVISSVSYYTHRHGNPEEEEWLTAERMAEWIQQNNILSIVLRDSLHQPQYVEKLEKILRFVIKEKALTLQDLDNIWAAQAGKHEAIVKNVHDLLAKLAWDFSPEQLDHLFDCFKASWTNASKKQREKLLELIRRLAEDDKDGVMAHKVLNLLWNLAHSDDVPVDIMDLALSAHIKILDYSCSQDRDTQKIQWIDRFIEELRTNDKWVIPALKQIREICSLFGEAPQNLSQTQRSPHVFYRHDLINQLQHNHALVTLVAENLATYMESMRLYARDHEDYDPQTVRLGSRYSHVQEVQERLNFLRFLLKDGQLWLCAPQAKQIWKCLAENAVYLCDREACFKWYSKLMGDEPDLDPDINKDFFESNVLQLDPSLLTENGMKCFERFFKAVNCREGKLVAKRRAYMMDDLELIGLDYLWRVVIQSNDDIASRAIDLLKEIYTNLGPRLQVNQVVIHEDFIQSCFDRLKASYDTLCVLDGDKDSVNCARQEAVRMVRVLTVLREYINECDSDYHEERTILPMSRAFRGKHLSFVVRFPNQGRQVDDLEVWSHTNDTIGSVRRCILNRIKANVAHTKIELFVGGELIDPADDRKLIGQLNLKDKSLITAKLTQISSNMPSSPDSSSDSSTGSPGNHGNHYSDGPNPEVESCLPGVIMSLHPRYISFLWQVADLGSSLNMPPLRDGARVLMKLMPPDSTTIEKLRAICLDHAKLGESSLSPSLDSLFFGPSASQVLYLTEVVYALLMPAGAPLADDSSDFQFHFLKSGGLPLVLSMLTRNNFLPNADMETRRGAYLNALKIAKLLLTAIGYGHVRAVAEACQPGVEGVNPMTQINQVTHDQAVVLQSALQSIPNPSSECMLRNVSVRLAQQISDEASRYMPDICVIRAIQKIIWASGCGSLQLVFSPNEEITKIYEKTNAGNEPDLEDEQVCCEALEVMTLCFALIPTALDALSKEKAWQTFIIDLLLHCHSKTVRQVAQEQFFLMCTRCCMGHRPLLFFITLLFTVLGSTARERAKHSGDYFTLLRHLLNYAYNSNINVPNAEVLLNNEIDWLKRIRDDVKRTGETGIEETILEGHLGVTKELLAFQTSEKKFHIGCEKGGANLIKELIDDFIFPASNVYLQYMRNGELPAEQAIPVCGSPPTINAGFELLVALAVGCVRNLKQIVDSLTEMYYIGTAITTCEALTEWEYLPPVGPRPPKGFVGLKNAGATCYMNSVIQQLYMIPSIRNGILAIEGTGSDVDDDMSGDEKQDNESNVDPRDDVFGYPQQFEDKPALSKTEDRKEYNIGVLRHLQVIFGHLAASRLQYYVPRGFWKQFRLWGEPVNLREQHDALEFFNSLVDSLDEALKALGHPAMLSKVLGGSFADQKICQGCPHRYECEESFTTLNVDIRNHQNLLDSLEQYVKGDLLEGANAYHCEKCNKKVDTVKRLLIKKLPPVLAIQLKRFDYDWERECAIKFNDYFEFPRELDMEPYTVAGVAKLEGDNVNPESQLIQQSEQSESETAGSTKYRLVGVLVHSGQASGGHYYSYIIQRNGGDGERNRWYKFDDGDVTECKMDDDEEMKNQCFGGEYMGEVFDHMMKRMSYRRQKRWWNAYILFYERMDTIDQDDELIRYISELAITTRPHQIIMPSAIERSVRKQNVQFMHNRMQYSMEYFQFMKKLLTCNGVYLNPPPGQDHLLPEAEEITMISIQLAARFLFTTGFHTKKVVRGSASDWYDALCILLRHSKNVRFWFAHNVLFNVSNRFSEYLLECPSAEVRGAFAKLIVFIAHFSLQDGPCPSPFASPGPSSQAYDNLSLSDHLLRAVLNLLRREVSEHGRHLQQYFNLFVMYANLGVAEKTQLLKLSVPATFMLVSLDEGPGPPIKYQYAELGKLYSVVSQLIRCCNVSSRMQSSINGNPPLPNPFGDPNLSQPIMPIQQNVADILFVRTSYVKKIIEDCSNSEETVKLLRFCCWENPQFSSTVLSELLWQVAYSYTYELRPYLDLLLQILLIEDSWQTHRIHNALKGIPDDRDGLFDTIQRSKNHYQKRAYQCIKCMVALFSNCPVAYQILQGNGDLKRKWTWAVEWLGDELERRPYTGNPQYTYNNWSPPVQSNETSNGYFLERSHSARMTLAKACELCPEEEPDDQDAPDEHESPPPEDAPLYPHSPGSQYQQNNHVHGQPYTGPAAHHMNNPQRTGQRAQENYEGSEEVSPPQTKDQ
How it was run: as §1

UniProt O00487 = target: UniProt O00487
Chain of UniProt O00487 (O00487 whole entry): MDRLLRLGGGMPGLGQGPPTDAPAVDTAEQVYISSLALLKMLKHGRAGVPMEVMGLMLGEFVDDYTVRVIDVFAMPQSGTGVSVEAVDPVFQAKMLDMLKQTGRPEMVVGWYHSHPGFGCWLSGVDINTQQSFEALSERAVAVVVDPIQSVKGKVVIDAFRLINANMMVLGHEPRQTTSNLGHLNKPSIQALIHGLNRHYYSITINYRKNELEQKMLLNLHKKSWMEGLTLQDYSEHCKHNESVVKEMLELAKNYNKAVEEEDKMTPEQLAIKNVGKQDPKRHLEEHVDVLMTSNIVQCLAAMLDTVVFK
How it was run: as §1

Measured: log2 ratio of Biotin-Ahx-Ub-VS probe labelling

O=C(CCl)NCCc1cccc2ccccc12
inactive: USP42 0.608 | USP46 -0.0148 | USP47 0.102 | USP48 -0.131 | USP5 0.258 | USP54 -0.0844 | USP7 -0.217 | USP8 -0.118 | USP9X 0.0346 | UniProt O00487 0.00956

Cl.O=C(CCl)N1CCCC(c2ncc[nH]2)C1 (stereo not given)
inactive: USP42 -0.153 | USP46 0.183 | USP47 -0.357 | USP48 -0.331 | USP5 0.191 | USP54 0.506 | USP7 -0.273 | USP8 -0.0352 | USP9X -0.121 | UniProt O00487 -0.0974

CN1c2ccccc2C(NC(=O)CCl)CS1(=O)=O (stereo not given)
inactive: USP42 -0.0975 | USP46 0.0351 | USP47 -0.132 | USP48 -0.464 | USP5 0.146 | USP54 0.66 | USP7 -0.369 | USP8 -0.341 | USP9X -0.252 | UniProt O00487 -0.206

O=C(CCl)N1CCC2(CCC(O)CC2)CC1
inactive: USP42 0.175 | USP46 0.0165 | USP47 -0.0514 | USP48 -0.0801 | USP5 0.218 | USP54 0.833 | USP7 -0.00495 | USP8 -0.382 | USP9X -0.156 | UniProt O00487 0.0439
